Measurements from PubChem BioAssay (NCATS).
Values joined by “and” are separate entries in the source; they are usually repeats but may differ in a detail not shown here. Equal entries are not always repeated. Records with an inconclusive call do not appear. Active and inactive are the calls of the source. Unless noted, calls follow the shape of the dose curve; as a rule, active = well fitted curve in the direction sought with a large enough effect; inconclusive = small, poorly fitted or top-dose-only effect, or another doubt; inactive = no such curve, though single readings can be large; an effect the other way counts as inactive or inconclusive.

What was measured:
[1] = qHTS for Activators of Parkin Expression: LOPAC Validation Assay (FLuc Reporter) (AID 720573;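 also: 0% = DMSO and 100% = positive control compounds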); details: Cell line, PRKN promoter firefly luciferase reporter, vehicle wells = 0, positive control = 100%; series mostly up to 46.1 µM
Procedure, shortened: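 Readout is FLuc luminescence from neuronal reporter cells (Parkin promoter, FLuc plus NLuc) after 24 h compound exposure in dose response. Values normalized to neutral DMSO and positive-control compounds.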

[2] = biological target: T1, Hexokinase-4 (Homo sapiens) + Glucokinase regulatory protein (Homo sapiens) (UniProt P35557+Q14397); assay: qHTS assay for inhibitors of recombinant human GCK-GKRP interaction: Diaphorase-coupled assay (AID 743205); details: G6PDH/diaphorase resorufin fluorescence; series mostly up to 57.5 µM
T1 sequence (P35557 whole entry, looked up): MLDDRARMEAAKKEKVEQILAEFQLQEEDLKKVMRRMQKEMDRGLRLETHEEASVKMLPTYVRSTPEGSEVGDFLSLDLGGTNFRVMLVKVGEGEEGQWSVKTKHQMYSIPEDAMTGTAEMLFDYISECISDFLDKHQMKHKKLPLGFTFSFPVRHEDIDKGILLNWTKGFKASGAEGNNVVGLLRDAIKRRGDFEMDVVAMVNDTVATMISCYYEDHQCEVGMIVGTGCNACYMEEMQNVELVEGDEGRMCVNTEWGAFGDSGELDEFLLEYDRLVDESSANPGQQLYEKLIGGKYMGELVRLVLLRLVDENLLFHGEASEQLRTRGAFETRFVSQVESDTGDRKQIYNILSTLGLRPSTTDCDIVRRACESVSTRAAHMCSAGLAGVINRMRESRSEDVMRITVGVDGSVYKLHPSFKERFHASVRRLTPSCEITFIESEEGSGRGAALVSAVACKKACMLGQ
T1 sequence (Q14397 whole entry, looked up): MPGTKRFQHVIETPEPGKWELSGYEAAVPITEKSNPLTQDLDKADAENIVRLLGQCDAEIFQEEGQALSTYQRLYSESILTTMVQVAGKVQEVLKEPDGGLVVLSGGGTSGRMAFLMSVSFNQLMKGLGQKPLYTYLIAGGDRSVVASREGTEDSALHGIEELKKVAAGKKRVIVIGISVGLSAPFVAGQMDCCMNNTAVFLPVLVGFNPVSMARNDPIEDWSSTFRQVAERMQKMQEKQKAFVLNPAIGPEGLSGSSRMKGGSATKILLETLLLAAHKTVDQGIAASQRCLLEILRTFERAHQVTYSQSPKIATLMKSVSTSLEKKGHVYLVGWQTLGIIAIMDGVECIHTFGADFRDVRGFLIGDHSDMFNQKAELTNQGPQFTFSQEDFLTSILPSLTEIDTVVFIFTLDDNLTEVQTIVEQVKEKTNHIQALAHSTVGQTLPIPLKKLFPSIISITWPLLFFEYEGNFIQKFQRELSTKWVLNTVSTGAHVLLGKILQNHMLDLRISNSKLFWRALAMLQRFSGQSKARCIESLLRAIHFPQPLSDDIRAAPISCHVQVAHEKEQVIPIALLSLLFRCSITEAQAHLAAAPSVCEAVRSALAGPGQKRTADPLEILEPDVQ
Procedure, shortened: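 Signal derives from resorufin generated by diaphorase, linked to GCK turnover of glucose (5 mM) and ATP (0.4 mM). Enzyme complex was added after a 20-minute compound preincubation and monitored for 30 minutes.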

[3] = biological target: T1, Hexokinase-4 (Homo sapiens) + Glucokinase regulatory protein (Homo sapiens); assay: qHTS assay for inhibitors of recombinant human GCK-GKRP interaction: ADP-Glo assay (AID 743206); details: ADP-Glo luminescence, 60 min, 0% = vehicle-only wells with enzyme present; series mostly up to 76.9 µM;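 also: plate controls were DMSO plus enzyme for no effect and no enzyme for full effect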
Procedure, shortened: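 Pin-transferred compounds meet a 15 nM GST-GCK/15 nM FLAG-GKRP/2 uM S6P mix (dispense concentrations). ATP is then added to 0.4 mM final with 5 mM glucose, and the reaction runs 60 min at room temperature. ADP is quantified luminescently.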

[4] = biological target: T1, Hexokinase-4 (Homo sapiens) + Glucokinase regulatory protein (Homo sapiens); assay: qHTS assay for inhibitors of recombinant human GCK-GKRP interaction: HTRF assay (AID 743207); details: recombinant GCK-GKRP HTRF binding, 60 min, with sorbitol-6-phosphate; series mostly up to 57.5 µM;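 also: 0% = DMSO with GCK present and -100% = DMSO wells lacking GCK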
Procedure, shortened: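 Titration screening format: recombinant GST-GCK and FLAG-GKRP at 5 nM, S6P at 2 uM, labelled anti-tag antibodies, 60 min at RT, dual-wavelength HTRF readout.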

[5] = qHTS Assay for Identifying Gametocytocidal Compounds (AID 743244); also: potency is read from the fitted curve at half-maximal effect;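 as to max response: % is scaled to controls: 0 for no effect and ±100 for the full control effect; actives lower the fluorescent signal which means gametocytes are killed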; details: P. falciparum 3D7 stage III-V gametocytes, alamarBlue, 72 h; max response: active compounds read low
Procedure, shortened: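 A resazurin-based viability read-out was applied to mature P. falciparum gametocytes: 72 h compound treatment, then 24 h dye incubation, with falling fluorescence signalling gametocytocidal effect.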

[6] = qHTS assay for small molecule agonists of the antioxidant response element (ARE) signaling pathway measured by Nrf2-dependant transcriptional activity (AID 720636; active = well fitted curve in the direction sought with a large enough effect in the repeat runs; an effect the other way counts as inactive or inconclusive;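 also: HepG2 cells with an ARE-driven luciferase reporter; % of control where 0% means no effect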); details: ARE-luc HepG2, Nrf2 luciferase reporter, 16 h; series mostly up to 92.4 µM
Procedure, shortened: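 In HepG2 cells engineered with an Nrf2-responsive luciferase gene, ARE induction was quantified as luminescence after 16 hr compound treatment at 37 C.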

[7] = qHTS assay for small molecule antagonists of the retinoid-related orphan receptor gamma (ROR-gamma) signaling pathway - cell viability counter screen (AID 720652; active = well fitted curve in the direction sought with a large enough effect in the repeat runs; an effect the other way counts as inactive or inconclusive;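 also: CHO reporter cells with doxycycline-induced ROR-gamma expression; compound exposure lasted 16 hr before ATP read; % is scaled to controls: 0 for no effect and ±100 for the full control effect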); details: RORgamma reporter cell line viability counter screen; series mostly up to 92.2 µM
Procedure, shortened: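 Cytotoxicity counter screen: intracellular ATP (CellTiter-Glo luminescence) measured in the doxycycline-induced CHO RORE-luciferase reporter line after 16 hr compound exposure at 37 C, 5% CO2.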

[8] = qHTS assay for small molecule agonists of the antioxidant response element (ARE) signaling pathway measured by Nrf2-dependant transcriptional activity - cell viability counter screen (AID 720653; active = well fitted curve in the direction sought with a large enough effect in the repeat runs; an effect the other way counts as inactive or inconclusive; also: % is scaled to controls: 0 for no effect and ±100 for the full control effect); details: ARE-bla HepG2 viability, CellTiter-Glo ATP luminescence, 16 h; max response: active compounds read low
Procedure, shortened: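 ARE-bla HepG2 cells treated with compounds for 16 h at 37C; this counter screen measures viability as intracellular ATP by CellTiter-Glo luminescence after 30 min at room temperature.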

[9] = qHTS assay for cell viability of HEK293 cells (AID 743288); details: ATP luminescence (CellTiter-Glo), 18 h; max response: active compounds read low; also: % is scaled to controls: 0 for no effect and ±100 for the full control effect; nearly all actives have a fitted effect of over 50% in size
Procedure, shortened: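 HEK293, 18 h, 37 C, ATP luminescence. Cells at 2,000/well were allowed at least 5 h to settle before dosing; CellTiter-Glo developed 30 min at RT.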

[10] = qHTS assay for cell viability of the p53RE-bla HCT-116 cell line (AID 743292); details: p53RE-bla HCT-116 viability, ATP luminescence, 16 h; series mostly up to 95 µM; also: % is scaled to controls: 0 for no effect and ±100 for the full control effect; nearly all actives have a fitted effect of over 55% in size
Procedure, shortened: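 Intracellular ATP of p53RE-bla HCT-116 cells measured by luciferase luminescence following 16 h compound incubation at 37 C; DMSO-only wells served as vehicle controls.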

CCCCNc1c(C(=O)OCC)c(C)nc2c1cnn2CC
inactive: outcome [1] | outcome [2] | outcome [3] | Potency [4] | max response [5] -2.63% and 24%

CCN(CC)CCNC(=O)c1ccc(NC(C)=O)cc1
inactive: outcome [1] | outcome [2] | outcome [3] | Potency [4] | max response [5] 11.5% and -3.43%

CN(C)CC/C=C1\c2ccccc2COc2ccccc21
inactive: outcome [1] | outcome [2] | outcome [3] | Potency [4] | max response [5] 1.05% and 7.48%

CN1C[C@H](C(=O)N[C@]2(C)O[C@@]3(O)[C@@H]4CCCN4C(=O)[C@H](Cc4ccccc4)N3C2=O)C[C@@H]2c3cccc4[nH]cc(c34)C[C@H]21
inactive: outcome [1] | outcome [3] | Potency [4]

CCN1CCc2nc(N)oc2CC1
inactive: outcome [1] | outcome [2] | outcome [3] | Potency [4] | max response [5] 11% and 14%

CN(C)C(=O)Oc1cccc([N+](C)(C)C)c1
inactive: outcome [1] | outcome [2] | outcome [3] | Potency [4] | max response [5] 5.44% and 20.8%

CCN(CC)CC(=O)Nc1c(C)cccc1C
inactive: outcome [1] | outcome [2] | outcome [3] | Potency [4] | max response [5] 0.639% and 6.44%

CCCN1C[C@H](CSC)C[C@@H]2c3cccc4[nH]cc(c34)C[C@H]21
inactive: outcome [1] | outcome [2] | outcome [3] | Potency [4] | max response [5] 27.1%

O=C1CC2(CCCC2)CC(=O)N1CCCCN1CCN(c2ncccn2)CC1
inactive: outcome [1] | outcome [3] | Potency [4]

Cc1ccc(Cl)c(Nc2ccccc2C(=O)O)c1Cl
inactive: outcome [1] | outcome [3] | Potency [4] | max response [5] -8.31% and 12.8%

COCCOC(=O)C1=C(C)NC(C)=C(C(=O)OC(C)C)C1c1cccc([N+](=O)[O-])c1 (stereo unspecified)
inactive: outcome [1] | outcome [3] | Potency [4] | max response [5] 18.6% and 13.2%

CCN(CC)CCNC(=O)c1cc(S(C)(=O)=O)ccc1OC
inactive: outcome [1] | outcome [2] | outcome [3] | Potency [4] | max response [5] -4.07%

CCCNC(C)C(=O)Nc1ccccc1C (stereo unspecified)
inactive: outcome [1] | outcome [2] | outcome [3] | Potency [4] | max response [5] 7.26% and 27.6%

CCCN(CCC)CCc1cccc2c1CC(=O)N2
inactive: outcome [1] | outcome [2] | outcome [3] | Potency [4] | max response [5] 3.57% and 20.6%

CCC(=O)c1ccc2c(c1)N(CCCN(C)C)c1ccccc1S2
inactive: outcome [1] | outcome [3] | Potency [4]

CC(=O)OCC1=C(C(=O)O)N2C(=O)[C@@H](NC(=O)Cc3cccs3)[C@H]2SC1
inactive: outcome [1] | outcome [3] | Potency [4] | max response [5] 2.41% and 26.5%

Cc1nc2sccn2c(=O)c1CCN1CCC(=C(c2ccc(F)cc2)c2ccc(F)cc2)CC1
inactive: outcome [1] | outcome [3] | Potency [4] | max response [5] -7.25% and 26.8%

OCCN1CCN(CC/C=C2/c3ccccc3Sc3ccc(C(F)(F)F)cc32)CC1
inactive: outcome [1] | outcome [3] | Potency [4]

C[n+]1cc2c3c(ccc2c2ccc4cc5c(cc4c21)OCO5)OCO3
active: Potency [5] 3.16 µM
inactive: outcome [1] | outcome [3] | Potency [4]

COc1ccc(CCN(C)CCCC(C#N)(c2cc(OC)c(OC)c(OC)c2)C(C)C)cc1OC (stereo unspecified)
inactive: outcome [1] | outcome [2] | outcome [3] | Potency [4] | max response [5] 12.4% and 4.11%

CN(C)CCN(Cc1cccs1)c1ccccn1
inactive: outcome [1] | outcome [2] | outcome [3] | Potency [4] | max response [5] -13% and 5.58%

O=C(O)CN(CCOCCOCCN(CC(=O)O)CC(=O)O)CC(=O)O
inactive: outcome [1] | outcome [2] | outcome [3] | Potency [4] | max response [5] -5.05% and 25.1%

c1cc(CN2CCCCC2)cc(OCCCNc2nc3ccccc3s2)c1
inactive: outcome [1] | outcome [3] | Potency [4] | max response [5] -9.42%

CCN(Cc1ccncc1)C(=O)C(CO)c1ccccc1 (stereo unspecified)
inactive: outcome [1] | outcome [3] | Potency [4] | max response [5] 10.4% and 27%

CCN1CCC[C@H]1CNC(=O)c1c(O)c(Cl)cc(Cl)c1OC
inactive: outcome [1] | outcome [2] | outcome [3] | Potency [4] | max response [5] 5.28% and 32.3%

CCn1ccnc1CC1COc2ccccc2O1 (stereo unspecified)
inactive: outcome [1] | outcome [3] | Potency [4] | max response [5] 13.9% and 11.7%

COc1ccc([C@@H]2Sc3ccccc3N(CCN(C)C)C(=O)[C@@H]2OC(C)=O)cc1
inactive: outcome [1] | outcome [3] | Potency [4] | max response [5] -3.45%

CCCCOCCOCCOCc1cc2c(cc1CCC)OCO2
inactive: outcome [6] | outcome [7] | max response [8] -10.7% and -4.66% | max response [9] -11.4% and -13.4% | outcome [10]

NC(=Nc1ccccc1)Nc1ccccc1
inactive: outcome [7] | max response [9] -13.7% and -2.76% | outcome [10]
